This is part of a sample that, as a whole, favours compounds with a hit. Of some 83,000 tested, about 20% had one in any assay.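 Assay: single dose, 48 h. Readout: percent growth (0 = no net growth; negative = cell death). Active: <10.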 A number with no mark means an inactive call. The source made the active and inactive calls.

The experiment has as its system HL-60(TB) leukemia. Briefly: NCI-60 one-dose screen, 48 h (100 = growth as untreated, 0 = no growth, -100 = all killed). Particulars: 10 µM unless noted.
As to `CN(CCCNC(=O)CCOCCOCCOCCNC(=O)Cc1ccc2ccc3cccc4ccc1c2c34)CCCNc1cc(-c2ccc3ccccc3c2)nc2ccccc12`, the growth was -77.6% (active).
Then `COc1cc(C2CC(=O)Nc3c2c(C)nn3-c2nc3ccccc3[nH]2)cc2c1OCC(=O)N2` (stereo not given), with 77.4%.
For `COc1ccc(CCN2C(=O)CCSC2=S)cc1` the value was 72.3%.
As to `O=C1C=C(c2ccccc2)C(O)(c2ccccc2)C1` (stereo not given), the growth was 85.2%.
For `CC(=O)C1C(=O)C(=O)N(c2cccc([N+](=O)[O-])c2)C1=O` (stereo not given) the value was 103%; for `CC(=O)Nc1ccc(NC(C)=O)c2c1C(=O)c1ccccc1C2=O`, 154%.
Consider `O=C(Nc1ccc(-n2ccc3c(NC(=O)c4ccccc4)ncnc32)cc1)c1cccc(C(F)(F)F)c1`, for which the growth is 43.9%.
Then `COc1ccc2nc(-c3ccc(Cl)cc3)cc(-c3nnc(SC/C(=N/O)c4ccccc4)o3)c2c1`, with 82%; and `COc1cc(/C=C/C(=O)c2cccc(-n3cc(-c4ccc(Cl)cc4)[nH]c3=O)c2)ccc1O`, with -19.9% (active).
Consider `COc1cc(-c2cn(-c3ccc(Cl)c(Cl)c3)c(=O)[nH]2)cc(OC)c1OC`, for which the growth is 88.1%.
In the case of `CCOC(=O)C(C)C(C)(O)c1ccccc1` (stereo not given), the growth is 99.2%.
Then `COc1cc(-c2c(C#N)c(N)n3c(nc4ccccc43)c2C#N)cc(Br)c1OC`, with 62.9%.
Then `O=C(Nc1cccc(-n2cc(-c3ccncc3)c(-c3ccc(Cl)c(O)c3)n2)c1)c1ccccc1`, with 167%.
For `O=C(c1ccccc1)C1OC1C(=O)c1ccccc1` (stereo not given) the value was 22.8%; for `O=C(O)CCCN1C(=O)CSC1=S`, 103%.
For the compound `CCCOc1ccc(/C=N/Nc2cc(C)nc3ccc(Cl)cc23)cc1`, the growth was -48% (active).
With `CC(=O)/C(=C/c1ccc([N+](=O)[O-])cc1)C(=O)c1ccccc1`, the growth is 41.9%.
`COc1ccccc1C(=O)/C=C/c1ccccc1`: the growth was 77%.
For the compound `COc1ccc2nc3cc(Cl)ccc3c(NCCCNCCO)c2c1`, the growth was -14.3% (active).
Consider `CCN(CC)CCCCNc1c2ccccc2[n+](C)c2c1[nH]c1ccccc12`, for which the growth is 22.7%.
Then `COc1cc2oc(-c3cccc(C(=O)Nc4ccc(Br)cc4)c3)cc(=O)c2c(OC)c1OC`, with 38.6%.
Then `COc1cc2c(c(Br)c1N)-c1cc(Br)c(N)cc1C2=O`, with 88.9%; and `CC(=O)O[C@H]1[C@@H]2OC(=O)C(CSc3ccccc3)[C@@H]2C[C@H]2O[C@]2(C)CC/C=C(\C)CCC[C@@H]1C` (stereo not given in full), with 25.8%.
For `O=C(COc1ccc(/C=C2\Cc3ccc(Cl)cc3C2=O)cc1)Nc1nc2ccccc2s1` the value was 117%.
`CN=C(N)N/N=C(\C)c1ccc2c(c1)Cc1cc(/C(C)=N/NC(N)=NC)ccc1-2`: the growth is -23.2% (active).
For `O=C1/C(=C/c2cccc(F)c2)CN(C(=O)C(Cl)Cl)C/C1=C\c1cccc(F)c1` the value was -41.6% (active).
Then `O=C(OCc1ccccc1)n1nnc2ccccc21`, with 111%; and `CCOc1ccc(NC(=O)Nc2ccc(OCC)cc2)cc1`, with 96.7%.
As to `CC(=O)OC[C@]12CC[C@@H](/C(C)=N/O)[C@@H]1[C@H]1CC[C@@H]3[C@@]4(C)CCCNC(C)(C)[C@@H]4CC[C@@]3(C)[C@]1(C)CC2`, the growth was 37.7%.
For the compound `CSc1ncc(C)c(Nc2ccc(Cl)cc2)n1`, the growth was 112%.
For `O=C1Cc2c(sc3c(F)cccc23)C(c2ccccc2[N+](=O)[O-])N1` (stereo not given) the value was 116%; for `Cc1cccc(-c2cn3ccnc3c(-c3ccc4ncn(Cc5ccccc5)c4c3)n2)c1`, 81.8%.
Take `COc1ccc(Sc2[nH]c(C(C)=O)c3ccccc23)cc1`: the growth was 23.3%.
Turning to `CCOC(=O)c1sc(NC(=O)c2cc(OC)c(OC)c(OC)c2)nc1C`, the growth was 102%.
For `C=C1C(=O)O[C@H]2[C@H](O)[C@@H](C)CCC/C(C)=C/CC[C@@]3(C)O[C@@H]3C[C@@H]12` the value was 92.5%.
Then `COc1cc2c(-c3cc4c(cc3CNCCc3ccc5c(c3)OCO5)OCO4)cccc2c(OC)c1O`, with 71.3%; and `CCCn1cnc2c1c(=O)n(CCCCC(C)=O)c(=O)n2C`, with 91.4%.
For `COc1cc(NC(=O)COc2cc(C)nc3ccc(OC)cc23)cc(OC)c1` the value was 80.3%; for `O=C=NC(c1ccccc1)(c1ccccc1)c1ccccc1`, 102%; for `CCCCC/C=C\C/C=C/CCCCCCCCNC(=O)Nc1ccc([N+](=O)[O-])cc1`, 4.75% (active).

The values above are taken from PubChem BioAssay (NCI).
